Assay results taken from the supplement of paper PMC7858590.

Each compound was assayed on human monocyte-derived macrophages (polarized) (assay: cell shape (eccentricity) Z-score vs DMSO control; higher = more elongated, M2-like morphology). Settings: 5 µM; 24 h; macrophage state: M1-polarized (IFNg + TNFa), cytokines present during treatment.
Procedure: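 Primary-screen hits were rescreened on polarized hMDMs with the differentiating cytokines (IL-4 + IL-13 or IFNg + TNFa) kept in the medium during treatment with compound at 5 uM for 24 h. The eccentricity Z-score vs DMSO wells is averaged over experiments.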

SMILES	cell shape (Z-score)
c1cc(-c2cnn3cc(-c4ccc(OCCN5CCCCC5)cc4)cnc23)ccn1	1.96
Cc1c(NC(=O)c2cccnc2)c(=O)n(-c2ccccc2)n1C	1.43
CO[C@H]1C[C@H](O[C@@H]2/C(C)=C/C[C@@H]3C[C@@H](C[C@]4(CC[C@H](C)[C@@H](C5CCCCC5)O4)O3)OC(=O)[C@@H]3C=C(C)/C(=N/O)[C@H]4OC/C(=C\C=C\[C@@H]2C)[C@]43O)O[C@@H](C)[C@@H]1O	17.6
CCOC(=O)N[C@@H]1CC[C@@H]2[C@@H](C1)C[C@H]1C(=O)O[C@H](C)[C@H]1[C@H]2/C=C/c1ccc(-c2cccc(F)c2)cn1	5.58
CCCCOC(=O)c1ccc(N)cc1	-0.788
C[C@]1(CO)CN(c2cc(C(=O)Nc3ccc4c(c3)-c3c(c(C(N)=O)nn3-c3ccc(F)cc3)CC4)c(Cl)cn2)C[C@@]1(C)CO	-7.03
CC1(CCOC2OC(CO)C(O)C(O)C2O)CCC2C(=CCC3C(C)(C(=O)O)CCCC23C)C1 (stereo not given)	-2.26
CC[C@]12CCCN3CCc4c(n(c5ccccc45)[C@@](O)(C(=O)OC)C1)[C@@H]32	-5.43

Same assay, conditions: 5 µM; 24 h; macrophage state: M2-polarized (IL-4 + IL-13), cytokines present during treatment

SMILES	cell shape (Z-score)
COc1cc(C=O)cc2c1[nH]c1ccccc12	-3.04
CC(=O)O[C@@H]1C[C@H]2C(C)(C)C(=O)CC[C@]2(C)[C@H]2CC[C@@]3(C)[C@H](c4ccoc4)OC(=O)[C@H]4O[C@]43[C@@]21C	-5.73
CC(C)CC1NC(=O)C(C)NC1=O (stereo not given)	-2.08
CN(C)CCC=C1c2ccccc2COc2ccccc21	-5.83
Cc1cc2cc3c(C)cc(=O)oc3c(C)c2o1	1.88
O=C(O)CN1C(=O)c2cccc3cccc(c23)C1=O	9.63
O=C(O)CC[C@H]1CC[C@@](c2cc(F)ccc2F)(S(=O)(=O)c2ccc(Cl)cc2)CC1	4.15
COc1ccc(/C=C/C(=O)c2ccc(O)cc2O)cc1	-3.18
CN1c2cc3c(cc2N=C(c2ccc(C(=O)O)cc2)c2ccccc21)C(C)(C)CCC3(C)C	-8.56
COc1ccc(C(=O)CC2(O)C(=O)Nc3c(Cl)ccc(Cl)c32)cc1 (stereo not given)	-16.1
COc1cc2c(cc1-c1coc3c4c(ccc3c1=O)OC(C)(C)C=C4)OCO2	-5.25
CC(=O)Cc1cc(=O)c2c(C)cc(O)c(C3OC(CO)C(O)C(O)C3O)c2o1 (stereo not given)	-1.16
